Out of some 69,000 compounds screened, about 8,600 (12%) showed an effect of 50% or more. This excerpt belongs to a sample that is enriched for strong results.

In the assay the test system is Plasmodium berghei. Description: Screen against P. berghei liver stage (PbLuc), transformed with Luciferase, at 10uM. As to conditions: tested at 10 uM. The class given is functional, HepG2.
Turning to `O=C1COC2(CCN(Cc3ccco3)CC2)CN1CCn1cccn1`, the INHIBITION was 4.02%.

As to `Cc1cnn(CC2CCCN2C(=O)c2cc(O)nc3ccccc23)c1` (stereo unspecified), the INHIBITION was found to be -29.8%.

Take `CCOc1cccc(CNC(=O)CN2CCC3(CCOC3)C2)c1` (stereo unspecified): the INHIBITION turned out to be 61.9%.

Turning to `CCn1cc(NC(=O)C2CCC(=O)N2Cc2ccc(C)o2)cn1` (stereo unspecified), the INHIBITION stood at 16.1%.

Turning to `CSCC(=O)N(C)Cc1noc(-c2ccccc2)n1`, the INHIBITION amounted to 55.9%.

On to `CCn1ncnc1CN1CCc2[nH]cnc2C1Cc1ccccc1` (stereo unspecified), for which the INHIBITION worked out at -56.1%.

Turning to `Cc1cnccc1NCCNC1CCN(CC(C)C)CC1`, the INHIBITION is -58.7%.

Regarding `CC(C)CNc1c(NCc2ccco2)c(=O)c1=O`, the INHIBITION worked out at -4.28%.

For `Cc1nc(NC2CCCC2)c2c(n1)c(C)nn2C`, the INHIBITION stood at 41.5%.

Take `CS(=O)(=O)N1CCCC(n2nnn(-c3ccccc3)c2=O)C1` (stereo unspecified): the INHIBITION is reported as 17.55%.

Consider `CC1(C)Cc2nc(C(C)(C)C)ncc2C(NC(=O)CN)C1` (stereo unspecified), for which the INHIBITION is 36.8%.

`CSc1nccc(N2CCC3(CCCN(Cc4cccc(C)c4)C3)C2)n1` (stereo unspecified): the INHIBITION stood at 69.9%.

As for `CN(C)c1cc(CNC(=O)Nc2ccc(N3CCCC3)nc2)ccn1`, the INHIBITION worked out at 69.7%.

As to `Cc1nc(NCCSc2ccccn2)c2c(C)noc2n1`, the INHIBITION is reported as 13.5%.

Turning to `O=C(Nc1cccnc1)[C@H]1C[C@@H]2CCN(c3nncs3)C[C@H]2O1`, the INHIBITION was determined as -13.2%.

In the case of `Cc1ccc(C(=O)N2CC[C@@H]3CN(C4CCOCC4)CCO[C@@H]3C2)o1`, the INHIBITION was 22.2%.

As for `Cc1nc2c(c(NCc3ccccc3)n1)CCN(C(=O)C1CCC1)CC2`, the INHIBITION is 42.3%.

For `O=C(c1ccc(NC2CC2)nc1)N1CCC(Nc2cccnn2)CC1`, the INHIBITION is 11.6%.

Consider `c1ccc([C@@H]2CN(Cc3cccnc3)C[C@H]2c2cc[nH]n2)cc1`, for which the INHIBITION is on record as 27.2%.

Regarding `CN1C[C@H]2CC[C@@H](C1)N(Cc1ccccc1OCCN1CCOCC1)C2`, the INHIBITION was -154%.

With `CN1CCC2(CCN(Cc3nccs3)CC2)C1=O`, the INHIBITION is reported as 7.15%.

Consider `CCC1CN(CC(=O)NCCN2CCCCC2)c2ccccc2S1` (stereo unspecified), for which the INHIBITION is 9.57%.

As to `Cc1cccc(CN2CC[C@@H]3O[C@@H](C(=O)N4CCN(C)CC4)C[C@@H]32)n1`, the INHIBITION came to -5.25%.

In the case of `COC1CCN(C(=O)C2CCCC2)CC(=O)N(C)c2ccccc21` (stereo unspecified), the INHIBITION is 33.6%.

For `Cn1nccc1CCC(=O)N1CCCC(c2cnccn2)C1` (stereo unspecified), the INHIBITION is given as 25.6%.

As to `CCc1nc2c(NCC3COc4ccccc4C3)ncnc2o1` (stereo unspecified), the INHIBITION is 91.5%.

`COC(=O)c1ccc(OC)c(Cn2cc(Br)cn2)c1`: the INHIBITION is 20.6%.

Turning to `COc1ncccc1C(=O)NC1CCOc2ccccc21` (stereo unspecified), the INHIBITION is given as 33.3%.

On to `O=C1NCC[C@]12CN(Cc1ccoc1)C[C@H]2c1ccccc1`, for which the INHIBITION was -38.1%.

Regarding `O=S1(=O)c2ccccc2C2(CCN(Cc3ccccc3)C2)N1CC1CC1` (stereo unspecified), the INHIBITION is listed as 81.3%.

Take `COc1cccc(CN2CCC(Cc3cnc(CN(C)C)cn3)CC2)c1`: the INHIBITION is reported as 25.8%.

For the origin of these results see ChEMBL document CHEMBL4513216, “Probing the Open Global Health Chemical Diversity Library for Multistage-Active Starting Points for Next-Generation Antimalarials” (ACS Infect Dis, 2020).
